Screening data: PubChem, The Scripps Research Institute Molecular Screening Center
Only some compounds are listed: those with a hit (about 3.5% of all), similar ones and a draw of the others.
MITF primary = blocks human microphthalmia-associated transcription factor | AlphaScreen MITF homodimerization, bead proximity signal | inhibition, % at 2.6 µM | 650,000 tested, 0.91% active | AID 1259374; in the data active = inhibition above about 50%
FBW7 activator = human FBW7 E3 ligase activation, primary screen; normalized activity (activation), % at 26.1 µM; AID 1259310; AlphaScreen FBW7–phospho-cyclin E peptide binding, activator screen; 650,000 tested, 0.13% active; Q969H0; in the data active = normalized activity above about 1.9%;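 note: purified mutant Fbw7 with reduced substrate affinity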
TEAD-YAP inh = TEAD-YAP interaction inhibition; HEK-TIYL cells, TEAD-Gal4/YAP UAS-luciferase luminescence; inhibition, % at 9.12 µM; 640,000 tested, 1.4% active; in the data active = inhibition above about 32%
GPR151 ag = activators of human GPR151; Q8TDV0; AID 1508602; activation, % at 11.2 µM; 650,000 tested, 1% active; PathHunter beta-arrestin GPR151 cells, luminescence; in the data active = activation above about 4.9%
GPR151 conf act = human GPR151 activation, confirmation screen; activation, % at 11.2 µM; GPR151 PathHunter beta-arrestin cells, luminescence, 90 min; % of EA-reagent control over plate median; shares compounds with GPR151 ag; 6,700 tested, under 10 active;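 active = mean percent activation across replicates above the confirmation screen cutoff of 4.91%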
GPR119 ag = activates human GPR119 in a GPR151 counter-screen. shares compounds with GPR151 ag. GPR119 PathHunter beta-arrestin cells, luminescence, 90 min; 0 = compound-well median, 100 = enzyme-acceptor control. activation, % at 11.2 µM. 6,700 tested, 0.3% active;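 active = mean percent activation in the counterscreen above 29.09%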;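 note: counterscreen on off-target GPR119 to flag nonselective hits from the GPR151 activator screen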
Numbers stand for hits; n = inactive; x = not tested or not shown.

SMILES	MITF primary	FBW7 activator	TEAD-YAP inh	GPR151 ag	GPR151 conf act	GPR119 ag
COC(=O)c1cccc(NC(=S)Nc2cccc([N+](=O)[O-])c2)c1	n	n	n	n	x	x
Cc1ccccc1Nc1nnc(SCC(=O)Nc2sc3c(c2C(N)=O)CCC3)s1	n	n	n	n	x	x
O=C(NCc1ccccc1)c1cnc(-c2ccccc2)s1	n	n	n	6.6	n	n
COc1ccc(CCNc2nc(Nc3ccc(C(F)(F)F)cc3)nc3cc(OC)c(OC)cc23)cc1	n	n	n	n	x	x
O=C(Nc1cccc2ccccc12)C1CC(=O)N(c2cccc(Cl)c2)C1 (stereo unspecified)	n	n	n	6.9	n	n
CC(Oc1cccc(Br)c1)C(=O)Nc1ccc2c(c1)OCO2 (stereo unspecified)	n	n	n	5.4	n	n
Cc1ccc(NC(=O)COc2ccccc2C(=O)NC(C)c2ccccc2)cc1[N+](=O)[O-] (stereo unspecified)	n	n	n	7.1	n	n
O=C(NCCc1ccc(O)cc1)c1cccc(-c2csc3ccccc23)c1	n	n	n	n	x	x
CCOCCCNC(=S)N1CCC(NC(=O)c2ccco2)CC1	n	n	n	5.9	n	n
[O-]/[N+](=C\c1ccncc1)c1ccc(Cl)cc1	n	n	n	5.2	n	n
O=C1CC(c2cc3c(cc2[N+](=O)[O-])OCO3)c2ccc3ccccc3c2N1 (stereo unspecified)	n	n	n	12	n	n
COc1ccc(O[C@H]2C=C[C@@H](c3ccccc3)O[C@@H]2COC(=O)CC/C(C)=N/O[C@@H](C)CN2CCCCc3nc(C)c(C)cc32)cc1	n	n	x	n	x	x
CCN(CC)CCn1c(-c2ccc(Cl)cc2)cn2c3ccccc3nc12	n	n	n	n	x	x
OCCCNc1cc(-c2cccnc2)nc(-c2ccccc2)n1	n	n	n	n	x	x
CC(=O)c1cccc(-c2cccc(C(=O)NCCN3CCOCC3)n2)c1	n	n	n	n	x	x
CCc1c(C)sc2ncn(C3CCN(C(=O)CCn4nc(C)cc4C)CC3)c(=O)c12	n	n	n	n	x	x
O=C(NCC1Cc2cc(F)cc(-c3cncnc3)c2O1)c1ccsc1 (stereo unspecified)	n	n	n	n	x	x
COc1cccc(CC(=O)N2CCc3nnc(CNC(=O)CCc4cccnc4)n3CC2)c1	n	n	n	5.7	n	n
CC(C)c1nc2ccccc2c2nn(CC(=O)NCC3CC3)c(=O)n12	n	n	n	n	x	x
O=C1CC(Sc2nnnn2-c2ccccc2)C(=O)N1c1ccc(F)c([N+](=O)[O-])c1 (stereo unspecified)	n	n	n	n	x	x
COc1ccc(N2CCN(C3CC(=O)N(c4ccc(C(=O)O)cc4)C3=O)CC2)cc1 (stereo unspecified)	n	n	n	6.0	n	n
CCN(CC)c1ncnc2sc(C(=O)NCc3ccccc3OC)c(C)c12	n	n	n	n	x	x
CCN(CC)c1ccc(/C=C2/C(=O)NN(c3cccc(Cl)c3)C2=O)c(O)c1	n	n	n	n	x	x
CC(C)c1ccc(NC(=O)CN(c2ccc(Cl)cc2)S(C)(=O)=O)cc1	n	n	n	6.2	n	n
O=C(c1ccccc1[N+](=O)[O-])N(Cc1cccnc1)c1nc2ccc(F)cc2s1	n	n	n	n	x	x
SMILES	MITF primary	FBW7 activator	TEAD-YAP inh	GPR151 ag	GPR151 conf act	GPR119 ag
CCN1C(=C2C(=O)c3ccccc3C2=O)C=Cc2cc(C)ccc21	n	n	n	n	x	x
NC(=O)c1c(NC(=O)Cn2nnc(-c3ccccc3Cl)n2)sc2c1CCCC2	n	n	n	6.4	n	n
O=C(NCc1cccs1)c1ccc(CN2CCC[C@H]2CO)[nH]c1=O	n	n	n	n	x	x
CCC(C)NC(=O)c1ccc(N(Cc2ccccc2C)S(C)(=O)=O)cc1 (stereo unspecified)	n	n	n	n	x	x
COC(=O)c1ccc(/C=N/NC(=O)c2cc(-c3cccs3)[nH]n2)cc1	n	n	n	7.4	n	n
C[C@@H]1NC(=O)[C@@H]2C[C@H](NCc3ccc(Cl)s3)CN2C1=O	n	n	n	n	x	x
Cc1ccc(-n2cc(-c3ccccc3)c3c(NCc4ccccc4)ncnc32)cc1	n	n	n	n	x	x
CN1C(=O)c2ccccc2CC1(C)C	n	n	n	n	x	x
N#Cc1cc2c(ccc3ccccc32)oc1=N	n	n	n	6.1	n	n
COc1ccc(C(=O)O/N=C(\N)c2ccccn2)cc1OC	n	n	n	n	x	x
O=[N+]([O-])c1cc(S(=O)(=O)N2CCOCC2)ccc1NN=C1C2CC3CC(C2)CC1C3	n	n	n	5.0	n	n
CCCNc1nc(Nc2ccc(C)cc2)nc(N2CCCC2)n1	n	n	n	4.9	n	n
COc1cc(Nc2nc(NCCCN3CCCC3=O)c3ncn(C(C)C)c3n2)cc(OC)c1OC	n	n	n	13	n	n
COc1cc(C(=O)N2CCN(S(=O)(=O)c3ccc(Br)cc3)CC2)cc(OC)c1OC	n	n	n	n	x	x
Cc1ccccc1Nc1nc(N)nc(COC(=O)c2cc(=O)c3ccccc3o2)n1	n	n	n	8.0	n	n
Clc1cccc(OCCn2cncn2)c1Cl	n	n	n	n	x	x
CC(=O)c1cccc(NC(=O)COc2ccc(C(C)(C)C)cc2)c1	n	n	n	n	x	x
CN(C)CCCn1c(=O)c2c(ncn2CC(O)CO)n(C)c1=O (stereo unspecified)	n	n	n	n	x	x
COc1ccc(Br)cc1CN1CCCC(C(N)=O)C1 (stereo unspecified)	n	n	n	n	x	x
COCc1cc(C)nc(SCC(=O)O)c1C#N	n	n	n	5.9	n	n
CCN1CCN(C(=O)c2ccc(OC)c([N+](=O)[O-])c2)CC1	n	n	n	7.4	n	n
O=C(N1CCCCCC1)N1CCN(C(=O)N2CCOCC2)CC1	n	n	n	5.8	n	n
N/C(=N\OC(=O)CCCN1C(=O)c2ccccc2C1=O)c1ccccn1	n	n	n	5.3	n	n
CC(O)c1nc2ccccc2[nH]1 (stereo unspecified)	n	n	n	n	x	x
O=C1NCC2=C1C(c1ccc(Br)cc1)Nc1ccccc1N2 (stereo unspecified)	n	n	n	5.5	n	n
Cc1nc(C(C)NC2CCN(c3cccc(NC(=O)c4ccncc4)c3)CC2)cs1 (stereo unspecified)	n	n	n	n	x	x
Cc1cc(Nc2ccc(N3CCOCC3)cc2)nc(Nc2nccc3ccccc23)n1	n	n	81	5.3	n	n
